# Screens: PubChem, National Center for Advancing Translational Sciences (NCATS)
# MCF10A rereplic: DNA re-replication induction in MCF 10a cells | MCF 10A DNA re-replication, Hoechst nuclear intensity, 48 h | Potency, µM (series often up to 46.1 µM), for the others: at the top dose activity, positive = re-replication, actives largely listed as activators | 350,000 compounds, 2.9% hits | AID 624296; further: potency means the concentration at half of the fitted maximal effect; % of control where 0% means no effect; nearly all actives have a fitted effect of over 50% in size
# SW480 rerep: induces DNA re-replication in SW480 colon adenocarcinoma cells. SW480 DNA re-replication, Hoechst DNA content imaging, 48 h. Potency, µM (series often up to 46.1 µM), for the others: at the top dose re-replication activation, hits mostly activators. 340,000 compounds, 1.8% hits. AID 624297; further: potency means the concentration at half of the fitted maximal effect; % of control where 0% means no effect; nearly all actives have a fitted effect of over 55% in size
#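 Image-based read-out: total Hoechst fluorescence of nuclei (405 nm excitation, 500-530 nm emission), with hits raising the fraction of high-intensity nuclei. SW480 colon cells incubated 48 hr with compounds at 37 C.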
# IL1B secr inh: inhibitors of inflammasome signaling (IL-1 beta secretion) | THP-1 LPS/ATP IL-1B secretion, AlphaLISA, 16 h; hits give low values | activity change, % at 57.5 µM | 360,000 compounds, 4.7% hits | AID 743279; in the data active means activity change below about -50%; inconclusive means mostly about -30% to -49%; further: on the % scale 0 is the no-effect control and ±100 the full control effect
#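 THP-1 cells pretreated 1 hr with compounds (up to 57.5 uM final), then stimulated with LPS (250 ng/mL final) plus ATP (1.25 mM final); secreted IL-1B measured by AlphaLISA after 16 hr, decreased signal indicating inhibition.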
# Vif-APOBEC3F blk: blocks the Vif interaction with APOBEC3F; HeLa A3F-eYFP + Vif (tagged APOBEC3F with the HIV-1 protein that degrades it), YFP fluorescence increase; Potency, µM (titrated, usually from 46.1 µM), for the others: at the top dose activity, negative = active; 390,000 compounds, 0.2% hits; AID 602313; further: potency means the concentration at half of the fitted maximal effect; % of control where 0% means no effect; nearly all actives have a fitted effect of over 65% in size
#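 HeLa cells stably expressing A3F-eYFP plus Vif, plated and incubated overnight at 37 deg C, then exposed to compounds overnight at 37 deg C. Blocked degradation read as raised yellow fluorescence (Ex 488/Em 500-530).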
# Giardia killer: kills Giardia lamblia. activity change, % at 7.66 µM, hits read low. Giardia lamblia trophozoite viability. 340,000 compounds, 0.15% hits; in the data active means activity change below about -80%; inconclusive means between about -30% and that limit;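 further: parasites exposed to compound for two days anaerobically before the ATP read; on the % scale 0 is the no-effect control and ±100 the full control effect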
#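 Killing of trophozoites was scored by loss of ATP luminescence after a 48 hrs anaerobic exposure to compounds at 37 deg C, using 100 cells per well.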
# Vif-APOBEC3G blk: blocks the Vif interaction with human APOBEC3G; 410,000 compounds, 0.076% hits; HeLa A3G-eYFP + Vif (tagged APOBEC3G with the HIV-1 protein that degrades it), YFP fluorescence, overnight; Potency, µM (doses to about 46.1 µM), without a hit: at the highest dose activity, negative = active, usual class: inhibitors; further: potency means the concentration at half of the fitted maximal effect; on the % scale 0 is the no-effect control and ±100 the full control effect; nearly all actives have a fitted effect of over 60% in size
# Target sequence (Q9HC16 whole entry, looked up): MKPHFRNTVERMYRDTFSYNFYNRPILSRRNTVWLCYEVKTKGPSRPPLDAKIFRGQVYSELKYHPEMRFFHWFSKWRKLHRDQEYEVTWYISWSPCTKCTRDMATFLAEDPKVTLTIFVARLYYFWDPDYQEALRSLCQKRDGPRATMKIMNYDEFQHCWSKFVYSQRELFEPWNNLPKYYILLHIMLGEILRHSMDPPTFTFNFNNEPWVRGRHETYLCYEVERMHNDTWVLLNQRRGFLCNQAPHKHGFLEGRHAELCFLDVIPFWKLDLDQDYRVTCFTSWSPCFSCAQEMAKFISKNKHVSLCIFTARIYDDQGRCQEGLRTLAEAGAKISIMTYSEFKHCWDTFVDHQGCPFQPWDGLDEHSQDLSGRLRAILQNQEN
#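 HeLa cells stably expressing Vif and C-terminally eYFP-tagged A3G, seeded overnight at 37 deg C, then exposed to compound by pintool overnight at 37 deg C. Rise in yellow fluorescence (Ex 488/Em 500-530, Acumen) marks blocked Vif-driven A3G degradation.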
# Active calls of the source: *; ? = inconclusive; . = no result shown. An excerpt weighted towards active compounds, which were near 6.9% of everything screened. Unless noted, the call rests on the fitted dose curve; in most records, active means well fitted curve in the direction sought with a large enough effect; inconclusive means small, poorly fitted or top-dose-only effect, or another doubt; inactive means no such curve, though single readings can be large; an effect the other way counts as inactive or inconclusive.
SMILES,MCF10A rereplic,SW480 rerep,IL1B secr inh,Vif-APOBEC3F blk,Giardia killer,Vif-APOBEC3G blk
O=C(C1CCCN(S(=O)(=O)c2cccc3nonc23)C1)N1CCN(c2ccccc2)CC1 (centres undefined),2%,0%,-51*,-7%,-12,1%
COc1ccc(NC(=O)Cn2c(=O)n(CCCCCC(=O)NCc3ccc4c(c3)OCO4)c(=O)c3sccc32)cc1Cl,.,.,.,?,.,-7%
COc1ccc(NC(=O)c2cc(-c3ccccc3Cl)on2)cc1,3%,-3%,-5,-7%,-14,-3%
Cc1ccc(NC(=O)Cn2c(=O)ccc3cc(S(=O)(=O)N4CCCC4)ccc32)cc1N(C)C,.,.,.,-3%,.,-19%
CCOC(=O)c1nnn(CC(=O)Nc2cc(F)ccc2F)c1C(=O)OCC,?,0%,-73*,0%,?,3%
Cc1cc(Nc2ccc(Br)cc2)nc(-c2ccccc2O)n1,?,-48%,-24,2%,10,-8%
CCOc1ccc(C2C(C(N)=O)=C(C)Nc3nc(SCc4ccccc4)nn32)cc1 (centres undefined),.,.,.,-4%,.,0%
CCOC(=O)CN(C)Cc1cn[nH]c1-c1ccc2cc(OC)ccc2c1,-1%,1%,-64*,4%,22,2%
O=C(Oc1cccc2cccnc12)c1ccc2c(c1)OCCO2,3.3µM*,10µM*,-5,4%,?,2%
Cc1ccc(C)c(C(=O)COc2ccccc2[N+](=O)[O-])c1,?,?,-51*,-8%,?,-15%
CCOc1ccc(S(=O)(=O)N2CCC(N3CCN(Cc4ccc(F)cc4)C(=O)C3=O)CC2)cc1,.,.,.,-10%,.,-2%
CCOc1cccc(-c2nnc3sc(C4CCCCC4)nn23)c1,5%,8%,?,0%,16,1%
O=C(OCC(=O)N1CCN(C(=O)c2ccco2)CC1)c1cc(-c2cccc(Br)c2)nc2ccccc12,?,10%,-67*,-1%,-19,1%
CC(=O)Nc1nonc1-c1nnc(SCC(=O)Nc2cccc(C)c2C)n1-c1ccccc1,.,.,.,3%,.,5%
COC(=O)c1ccc(COc2ccccc2/C=N/O)o1,-24%,1.8µM*,.,4%,-6,-9%
O=C(Cc1ccc(S(=O)(=O)N2CCOCC2)s1)Nc1cc(Cl)ccc1Cl,-1%,-9%,-57*,-21%,10,-2%
CC[n+]1ccccc1/C=C/c1ccc(N(C)C)cc1,?,-4%,-57*,22µM*,8,?
COc1ccc(/C=C2\N=C(SC)N(c3ccccc3OC)C2=O)cc1,?,18µM*,?,6%,-28,2%
Cc1nn(-c2ccccc2)c(OC(=O)c2ccccc2Br)c1S(=O)(=O)c1ccccc1,.,.,.,0%,.,1%
CCOC(=O)C1=C(N)n2c(s/c(=C/c3ccco3)c2=O)=C(C(=O)OC)C1c1ccco1 (centres undefined),6.5µM*,13µM*,14,-8%,11,?
CCc1ccc(C(=O)c2oc3nc(C)cc(C)c3c2N)cc1,7.3µM*,16µM*,-3,4%,0,-10%
CCOCCCNCc1ccc(OC)cc1,1%,1%,-16,-7%,12,0%
CCn1c(=O)cc(OCC(=O)Nc2ccc(C)cn2)c2ccccc21,21µM*,12%,27,-1%,-11,0%
CCc1ccc(NC(=S)N(Cc2ccc(Cl)cc2)Cc2ccc(C(=O)O)cc2)cc1,16%,-3%,-16,9%,12,-1%
CCNc1ccc(C(=O)OCC(=O)NCc2ccccc2Cl)cc1[N+](=O)[O-],?,-6%,2,-29%,-16,0%
CCCCS(=O)(=O)c1nc(-c2ccc(Br)cc2)cc(-c2ccccc2)c1C#N,.,.,.,0%,.,-29%
CCCCc1nn2c(=O)cc(COC(=O)c3ccccc3NC(=O)c3cccc(C)c3)nc2s1,.,.,.,1%,.,-1%
COc1ccc(-c2cc(CNC(=O)CCl)on2)cc1,?,?,-92*,2%,-18,-10%
